High-throughput results as filed in PubChem.
ELG1 repair inh: qHTS screen for small molecules that inhibit ELG1-dependent DNA repair in human embryonic kidney (HEK293T) cells expressing luciferase-tagged ELG1; Potency, µM (series often up to 46.1 µM), without a hit: at the top dose activity change, negative = inhibition, usual class: inhibitors; 330,000 tested, 2.3% active; AID 504467, 2011; HEK293T ELG1-luciferase reporter, luminescence, 16 h; DNA damage induced by 5-fluorouridine; note: nearly all actives have a fitted effect of over 55% in size
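Cells (2,000 per well) received 5-fluorouridine plus test compound or DMSO and were incubated 16 hr at 37 °C, 5% CO2. Luciferase activity was read by luminescence 30 min after ONE-Glo addition; signal suppression marked inhibition of damage-induced ELG1 function.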
TDP1 cell noCPT: qHTS for Inhibitors of human tyrosyl-DNA phosphodiesterase 1 (TDP1): qHTS in cells in absence of CPT; Potency, µM (titrated, usually from 46.2 µM), without a hit: at the highest dose activity change, negative = growth inhibition, actives largely listed as inhibitors; AID 686978, 2013; 420,000 tested, 15% active; DT40 Tdp1-/- hTDP1 cells, no CPT, ATP luminescence, 48 h; note: nearly all actives have a fitted effect of over 55% in size
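Luminescent ATP content (CellTiter-Glo) served as the growth readout. Knockout chicken DT40 cells expressing human TDP1 were exposed to compounds without camptothecin for a minimum 48 hr at 37 °C.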
RORg inh: qHTS for inhibitors of ROR gamma transcriptional activity. Nuclear receptor ROR-gamma (Mus musculus), P51450. Potency, µM (titrated, usually from 53.6 µM), for the others: at the highest dose activity change, negative = inhibition, usual class: inhibitors. 310,000 tested, 5.4% active. Drosophila S2 Gal4-RORgamma UAS-luciferase reporter, 20 h. AID 2551, 2010; note: nearly all actives have a fitted effect of over 60% in size
Target sequence (P51450 whole entry, looked up, the tested form may be a part): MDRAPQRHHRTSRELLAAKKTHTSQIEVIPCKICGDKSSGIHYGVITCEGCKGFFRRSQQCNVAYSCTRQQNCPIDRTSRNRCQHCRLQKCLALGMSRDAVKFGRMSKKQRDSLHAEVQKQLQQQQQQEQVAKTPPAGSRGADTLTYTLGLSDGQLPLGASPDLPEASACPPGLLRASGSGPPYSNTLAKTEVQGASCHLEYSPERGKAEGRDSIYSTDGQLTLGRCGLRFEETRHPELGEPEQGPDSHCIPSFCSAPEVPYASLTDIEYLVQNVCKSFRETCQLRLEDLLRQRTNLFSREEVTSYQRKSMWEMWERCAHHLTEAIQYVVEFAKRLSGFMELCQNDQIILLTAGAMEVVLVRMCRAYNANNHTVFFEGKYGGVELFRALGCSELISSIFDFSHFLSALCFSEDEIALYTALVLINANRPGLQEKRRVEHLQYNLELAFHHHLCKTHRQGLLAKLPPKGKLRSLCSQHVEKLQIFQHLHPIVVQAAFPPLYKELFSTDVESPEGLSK
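Schneider cells (Drosophila), stable Gal4 DBD–ROR gamma + UAS-luc; 1 hr cmpd preincubation; Cu2+ induction 700 uM final; 20 hr ambient; luminescence.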
TDP1 cell CPT: qHTS for Inhibitors of human tyrosyl-DNA phosphodiesterase 1 (TDP1): qHTS in cells in presence of CPT; chicken DT40 Tdp1-/-;hTDP1 cells + 20 nM CPT, ATP luminescence, 48 h; Potency, µM (series often up to 46.2 µM), for inactives: at the highest dose activity change, negative = growth inhibition, most hits filed as inhibitors; 420,000 tested, 12% active; note: nearly all actives have a fitted effect of over 55% in size
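Cell growth measured by CellTiter-Glo luminescence after a minimum 48 h, 37 C compound exposure with 20 nM CPT in Tdp1-knockout DT40 cells stably expressing hTDP1, seeded 400/well; qHTS titration format.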
VP16 counter: VP16 counterscreen qHTS for inhibitors of ROR gamma transcriptional activity; Potency, µM (series often up to 53.6 µM), without a hit: at the top dose activity, negative = inhibition, hits mostly inhibitors; 310,000 tested, 3.5% active; Drosophila S2 Gal4-VP16 UAS-luciferase, luminescence, 20 h;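 note: Gal4-VP16 expression switched on by copper sulfate through the metallothionein promoter; nearly all actives have a fitted effect of over 50% in size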
ALOX12 inh: Primary qHTS assay for inhibitors of human arachidonate 12S-lipoxygenase (ALOX12): Round 2. purified 12hLO, xylenol orange hydroperoxide absorbance. Potency, µM (doses to about 108 µM), without a hit: at the highest dose activity change, negative = inhibition, most hits filed as inhibitors. 580,000 tested, 1.1% active. AID 1671190, 2021
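Hydroperoxide product was detected by ferrous iron/xylenol orange as the 573 to 405 nm absorbance ratio. Arachidonic acid at 40 uM (final) was turned over for 30 min at room temperature by 150 nM human 12hLO, pH 7.0 Hepes buffer, after 15 min compound preincubation.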
Starred values were filed as active, the others as inactive; u = inconclusive; x = no result shown; [ ] = remark or other dose. Most compounds without a hit are left out; they make up all but 15% or so of the library. Calls come from the whole dose curve; as a rule, active = well fitted curve in the direction sought with a large enough effect; inconclusive = small, poorly fitted or top-dose-only effect, or another doubt; inactive = no such curve, though single readings can be large; an effect the other way counts as inactive or inconclusive. % is set by controls: 0 for no effect and ±100 for the full control effect; potency is the fitted concentration of half-maximal effect.

SMILES	ELG1 repair inh	TDP1 cell noCPT	RORg inh	TDP1 cell CPT	VP16 counter	ALOX12 inh
O=C(O)c1cnc(/C=C/c2cc(Cl)c3c(c2)OCCCO3)s1	x	x	x	x	x	-23%
COc1ccccc1NC(=O)CSc1nc2nccnc2c(=O)n1CCc1c[nH]c2ccccc12	x	15µM*	x	18µM*	x	-10%
COc1ccccc1N1CCN(c2nc(C)cc(C)c2C#N)CC1	-6%	-25%	x	-13%	x	6%
C=CCn1c(SCc2ccccc2Cl)nnc1-c1sc2nc(C)cc(C)c2c1N	21µM*	23µM*	-13%	u	-3%	151%
CC1=NN(C(=O)Cn2nc([N+](=O)[O-])cc2C)C(O)(C(F)(F)F)C1 (configuration not stated)	-2%	-18%	10µM*	-6%	u	-10%
CCOC(=O)c1cc(/C(C)=N/OC(=O)c2ccc(C(C)(C)C)cc2)on1	-13%	16µM*	-2%	u	3%	0%
COc1ccc2[nH]cc(CCNc3cc(-c4ccccc4C(F)(F)F)ncn3)c2c1	x	u	3%	u	3%	u
Cc1ccsc1-c1cc2nc(NCCCN(C)C)n(C)c(=O)c2s1	x	23µM*	x	23µM*	x	u
CN1CCCCCC(O)c2cc(C(=O)NCCc3ccncc3)ccc21 (configuration not stated)	x	x	x	x	x	95%
COc1ccccc1OCc1nc2ccccc2[nH]1	u	-14%	u	-2%	-10%	0%
CN(Cc1ccccc1N1CCCC1)C(=O)c1cc2ccccc2o1	u	u	x	u	x	-5%
CC1=CC(=O)[C@H]2C[C@@H]1C2(C)C	x	x	x	x	x	-5%[176 µM]
Cc1cc(C(=O)COC(=O)Cc2n[nH]c(=O)c3ccccc23)c(C)n1-c1ccc2c(c1)OCO2	13µM*	21µM*	-19%	18µM*	18µM*	-14%
COc1cc(-c2nc3ccccn3c2N)ccc1O	7%	u	7%	-1%	10%	-7%
Cc1cccc(C)c1NC(=S)Nc1ccc(F)cc1	-5%	-9%	10µM*	0%	u	-7%
CC(C)c1ccc(NC(=O)CSc2nc3c(-c4ccccc4)c[nH]c3c(=O)n2C)cc1	x	x	x	x	x	31%
COc1cc(OC)cc(C(=O)N2CC(c3noc(-c4ccccc4)n3)C2)c1	x	x	x	x	x	41%
COc1ccc(NC(=O)c2cc3ccc(O)cc3oc2=O)cc1	x	x	x	x	x	-51%
COCCn1c(-c2cccs2)csc1=Nc1cccnc1	u	u	14%	u	1%	-25%
COc1cccc(C(=O)Nc2ccc(-c3nnc(-c4ccco4)o3)cc2)c1	-10%	10µM*	-18%	u	-9%	0%
COCCNC(=O)Cn1c(=O)n(Cc2ccco2)c(=O)c2ccccc21	9%	2%	22%	6%	3%	-18%
CC(C)[C@@H](CO)NC(=O)c1ccc2c3n(nc2c1)-c1ccccc1CO3	u	u	u	u	u	3%
O=C(NCCc1csc(-c2ccc(Cl)cc2)n1)c1cccs1	x	16µM*	x	u	x	-30%
COc1ccc(N2CCN(C(=O)CSc3ccc([N+](=O)[O-])cc3)CC2)cc1	u	23µM*	18%	u	-1%	-16%
CC1(C(=O)NS(=O)(=O)C2CC2)CCCN(C(=O)c2ccc(C(F)(F)F)cc2)C1 (configuration not stated)	x	0.65µM*	x	0.73µM*	x	6%
SMILES	ELG1 repair inh	TDP1 cell noCPT	RORg inh	TDP1 cell CPT	VP16 counter	ALOX12 inh
O=C1c2ccc([N+](=O)[O-])cc2S(=O)(=O)N1Cc1ccccc1	11%	1%	-17%	15%	u	-7%
OCCCNC(=S)NCc1ccccc1	x	x	x	x	x	5%
Cc1ccc(NC(=O)c2c3c(nc4ccccc24)C(=O)N(C2CCCCC2)C3)cc1F	x	12µM*	x	8.2µM*	x	2%
COc1ccc(-n2c(=O)c(CCc3ccccc3)nc3cnc(N4CCNCC4)nc32)cc1	x	-12%	u	u	u	-24%
Cc1nc(NC(=O)C(C)(C)C)ccc1I	x	x	x	x	x	9%
CC(=O)c1ccc(-n2cc(-c3ccc(C(C)(C)C)cc3)[n+]3c2SCCC3)cc1	7.3µM*	0.16µM*	-22%	0.21µM*	11µM*	1%
Cc1cc(Nc2cccc(Cl)c2Cl)n2ncnc2n1	24%	-28%	13µM*	-4%	u	-22%
COC1CCC12CCN(C(=O)C1CCCC1)CC2 (configuration not stated)	x	x	x	x	x	22%
OC(CBr)C[n+]1cc(Br)cc2ccccc21 (configuration not stated)	x	8.9µM*	x	7.1µM*	x	x
COC(=O)c1cn[nH]c1NC(=S)Nc1ccc(C)cc1Cl	u	u	2.8µM*	u	3.5µM*	-28%
COc1cccc(N2C(=O)NC(=NC3CCCCC3)C23CCN(CCC(C)C)C3)c1 (configuration not stated)	x	x	x	x	x	6%[6.33 µM]
Nc1ccc(Oc2ccc3nc(-c4ccccc4)c(-c4ccccc4)nc3c2)cc1	3%	21µM*	u	u	0%	0%
COc1ccc(CCNC(=O)c2ccc(OCc3c(C)noc3C)c(OC)c2)cc1	0%	-4%	x	14%	x	-1%
COc1ccc(C(C)=O)cc1CO/N=C/c1ccc(Cl)cc1Cl	x	x	x	x	x	-71%
